The source of these data is PubChem BioAssay (NCATS).

The target in assay [1] is Lysosomal acid glucosylceramidase (Homo sapiens) (UniProt P04062). Put plainly: Glucocerebrosidase-p2 (AID 348; in the data active means potency below about 10 µM; further: potency means the concentration at half of the fitted maximal effect). To be noted: purified GBA, blue fluorogenic substrate, 40 min. In outline: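 Compounds titrated from 0.6 nM upwards against 0.2 nM enzyme in pH 5.9 citric acid/KH2PO4, taurocholate, tween-20; blue fluorogenic substrate 80 uM, 40 min room temperature, stopped and read Ex 365/Em 440 for AC50.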

Assay [2] in a line: AP1 Signaling Pathway (AID 357; active means well fitted curve in either direction with a large enough effect, not every such curve was filed as active;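 further: ME-180 reporter cells stimulated with EGF at its EC50 level; on the % scale 0 is the no-effect control and ±100 the full control effect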). To be noted: ME-180 AP-1-bla reporter, EGF-induced, beta-lactamase ratio, 5 h; at 7.69 µM (top of the series) unless noted. The procedure, abridged:
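In this screen, ME-180 cells in Opti-MEM with 0.5% dialyzed FBS received EC50 EGF and compound titrations for 5 h. AP-1 reporter beta-lactamase was detected via CCF4 ratio, giving AC50 for positive and negative modulators.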

In assay [3] the target is Cytochrome P450 1A2 (Homo sapiens) (UniProt P05177). Description: p450-cyp1a2 (AID 410; calls by dose curve; further: potency means the concentration at half of the fitted maximal effect). To be noted: recombinant CYP1A2, luciferin-ME demethylation, luminescence; series mostly up to 57 µM. In outline: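 Inhibition was calculated relative to 57 uM furafylline (full inhibition). The reaction used human CYP1A2 at 20nM with Luciferin-ME at its Km, 100uM, driven by an NADPH-regenerating system for 60 min at room temperature.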

The nature of assay [4]: NFAT Signaling Pathway (AID 444; active means well fitted curve in either direction with a large enough effect, not every such curve was filed as active;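 further: carbachol stimulus at about its EC50 of 1 µM final; on the % scale 0 is the no-effect control and ±100 the full control effect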). To be noted: Jurkat NFAT-bla M1, carbachol, beta-lactamase ratio, 5 h; at 7.69 µM (top of the series) unless noted. The procedure, abridged: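 Jurkat cells carrying an NFAT-driven β-lactamase reporter and co-transfected muscarinic M1 receptor were treated with compound plus carbachol (1 uM final, an EC50 level) for 5 h at 37 °C. CCF4 loading followed for 1 h at RT; 460/530 nm ratio gave %activity.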

The nature of assay [5]: Stat Signaling Pathway (AID 446; active means well fitted curve in either direction with a large enough effect, not every such curve was filed as active;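 further: ME-180 cervical cancer cells given 40 pM IL-6 alongside compound; SIE-controlled beta-lactamase reporter measured as 460/530 nm FRET emission ratio; on the % scale 0 is the no-effect control and ±100 the full control effect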). To be noted: ME-180 (cervical carcinoma) SIE beta-lactamase reporter, IL-6 stimulated, 5 h; at 7.69 µM (top of the series) unless noted. In outline:
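ME-180 cells carrying a SIE-driven beta-lactamase reporter are stimulated with 40 pM IL-6 for 5 h at 37C in the presence of compound. The 460/530 nm FRET substrate ratio is read after 2.5 h at RT. Data are normalised to 300 pM IL-6 and to 125 nM JAK inhibitor controls.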

Assay [6] addresses Glucocorticoid receptor (Homo sapiens) (UniProt P04150). Put plainly: GR-GFP Redistribution (AID 450;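 active means compounds whose dose series gives a full or clear partial fitted curve of increased nuclear translocation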; further: potency means the concentration at half of the fitted maximal effect). The note with it: U2OS GR-GFP nuclear translocation, laser cytometry, 2 h.
Assay [7] shares this target. Put plainly: GR-EFC Redistribution (AID 451; calls by dose curve; further: potency means the concentration at half of the fitted maximal effect). To be noted: CHO-K1 GR-EFC translocation, beta-gal luminescence, 2 h. In outline: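 CHO-K1 cells stably expressing nuclear-localized β-gal enzyme acceptor and GR fused C-terminally to the enzyme donor fragment; ligand-driven nuclear translocation restores β-gal by complementation. Compounds titrated up to 46 uM final, 2 h at 37 °C; luminescence read.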

Assay [8] has as its target Mitogen-activated protein kinase 10 (Mus musculus) (UniProt Q61831). Put plainly: JNK3 AlphaScreen Assay (AID 530; active means well fitted curve in either direction with a large enough effect, not every such curve was filed as active;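 further: kinase came from lysate of stimulated human HepG2 cells; on the % scale 0 is the no-effect control and ±100 the full control effect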). To be noted: JNK3 lysate, c-Jun phosphorylation; series mostly up to 57.1 µM. The procedure, abridged: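 JNK3 came from HepG2 lysates pre-activated with IL-1beta and TNF-alpha and phosphorylated biotinylated GST-cJun (1-79) at 10 uM ATP, pH 7.6, room temperature. Compounds were titrated. AlphaScreen signal used anti-phospho-cJun (Ser73) antibody.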

For assay [9], the target named is 3',5'-cyclic-AMP phosphodiesterase 4B (Homo sapiens) (UniProt Q07343). Description: qHTS Assay for Inhibitors of PDE-IV (AID 607; active means well fitted activation curve with a large enough effect in the main read-out, with a control signal flat, not every such curve was filed as active; further: % of control where 0% means no effect). To be noted: HEK293 ACTOne CNG channel cells, membrane potential fluorescence; series mostly up to 22.9 µM. The procedure, abridged: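 HEK293 ACTOne cells with CNG channel (1000/well), endogenous PDE4; membrane potential dye, compounds up to 22.9 uM final. Fluorescence Ex 535/Em 590; RO 20-1724 (100 uM final) as reference.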

The target in assay [10] is Cytochrome P450 3A4 (Homo sapiens) (UniProt P08684). Put plainly: qHTS Assay for Activators of Cytochrome P450 3A4 (AID 885). Further: nearly all actives have a fitted effect of over 65% in size. To be noted: recombinant CYP3A4, Luciferin-PPXE luminescence, 60 min; series mostly up to 57.1 µM. The procedure, abridged:
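Human CYP3A4 (20 nM) with Luciferin-PPXE at 25 uM (its KM) in 200 mM KPO4; 10 min compound preincubation, then NADPH regeneration and 60 min reaction at RT. Luciferin read by luminescence; normalized to 57 uM ketoconazole full inhibition.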

Assay [11] has as its target Dual specificity protein kinase CLK4 (Homo sapiens) (UniProt Q9HAZ1). Description: qHTS Assay for Inhibitors of CDC-like Kinase 4 (Kinase-Glo Assay) (AID 1770). Further: nearly all actives have a fitted effect of over 65% in size. Further: potency means the concentration at half of the fitted maximal effect. The note with it: recombinant Clk4, Kinase-Glo ATP depletion luminescence; series mostly up to 66.7 µM. The procedure, abridged:
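Substrate mix (RS peptide 100 uM, ATP 1 uM) dispensed, compound pinned in, then Clk4 added to 25 nM final. Incubated 4.5 h at RT; Kinase-Glo reagent added, luminescence read after 5 min.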

For assay [12] the target is unchanged. Description: qHTS Assay for Inhibitors of CDC-like Kinase 4 (ADP-Glo Assay) (AID 1771). Further: nearly all actives have a fitted effect of over 70% in size. Further: potency means the concentration at half of the fitted maximal effect. To be noted: recombinant CLK4, ADP-Glo luminescence; series mostly up to 80 µM. The procedure, abridged:
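Kinase reaction: Clk4 at 25 nM, RS repeat peptide substrate at 100 uM, ATP at 1 uM, 1 hr, room temperature. Product ADP detected as luciferase signal via ADP-Glo.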
(In qHTS, concentration-response curves come from the screen itself.)

The target is the same in assay [13]. Put plainly: qHTS Assay for Inhibitors of CDC-like Kinase 4 (ADP-FP Assay) (AID 1795). Further: nearly all actives have a fitted effect of over 60% in size. Further: potency means the concentration at half of the fitted maximal effect. The note with it: Transcreener ADP fluorescence polarization; series mostly up to 50 µM. In outline:
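Clk4 6.25 nM; RS peptide 100 uM; ATP 1 uM; 25 mM Tris pH 7.5, 10 mM MgCl2; 1 h reaction. ADP detected via antibody/orange tracer FP displacement; TG003 positive control.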

The target in assay [14] is Ubiquitin carboxyl-terminal hydrolase 1 (Homo sapiens) (UniProt O94782). Put plainly: Inhibitors of USP1/UAF1: Pilot qHTS (AID 504865).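 Further: rhodamine fluorescence freed from ubiquitin-rhodamine substrate followed over time; top concentration of the series differs between compounds; on the % scale 0 is the no-effect control and ±100 the full control effect; nearly all actives have a fitted effect of over 35% in size.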 To be noted: purified USP1/UAF1, Ub-rhodamine cleavage fluorescence; series mostly up to 54.9 µM. In outline:
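In 50mM HEPES pH 7.8 containing 0.5mM EDTA, 1mM TCEP, 0.1 mg/ml BSA and 0.01% Tween-20, 1nM USP1/UAF1 is exposed to compound for 15 min, then Ub-Rho (150nM final) is added and fluorescence is read over time.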

Assay [15] can be described thus: Primary qHTS for small molecule stabilizers of the endoplasmic reticulum resident proteome: Secreted ER Calcium Modulated Protein (SERCaMP) assay (AID 1508630). Further: on the % scale 0 is the no-effect control and ±100 the full control effect. To be noted: SH-SY5Y GLuc-SERCaMP (Gaussia luciferase released on ER calcium loss) secretion, thapsigargin, luminescence; series mostly up to 38.4 µM. In outline: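 GLuc-SERCaMP-expressing SH-SY5Y cells, pretreated 16 h with compound, are challenged with thapsigargin to empty ER calcium stores; after 4 h, coelenterazine is added directly to the medium and luminescence is imaged.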

Assay [16] concerns the target Cytochrome P450 2C9 (Homo sapiens) (UniProt P11712). Put plainly: qHTS Assay for Inhibitors and Substrates of Cytochrome P450 2C9 (AID 883). Further: on the % scale 0 is the no-effect control and ±100 the full control effect; nearly all actives have a fitted effect of over 60% in size. The note with it: recombinant CYP2C9, luciferin-H luminescence, 60 min; series mostly up to 57.1 µM. The procedure, abridged:
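CYP2C9 deoxyluciferin hydroxylation, 37C, 60 min with NADPH regeneration; 10nM enzyme, 100uM Luciferin-H (KM). Glo detection reagent stopped reaction; luminescence normalized to sulphaphenazole (57uM) full inhibition.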

For assay [17], the target named is Cytochrome P450 3A4 (Homo sapiens) (UniProt P08684). Put plainly: qHTS Assay for Inhibitors and Substrates of Cytochrome P450 3A4 (AID 884). Further: potency means the concentration at half of the fitted maximal effect; nearly all actives have a fitted effect of over 50% in size. The note with it: recombinant CYP3A4, Luciferin-PPXE luminescence; series mostly up to 57.1 µM. The procedure, abridged:
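20 nM human CYP3A4 with 25 uM Luciferin-PPXE (at KM) in 200 mM KPO4, preincubated 10 min with compound; NADPH regeneration started a 60 min RT reaction. Luciferin detected by luminescence, normalized to 57 uM ketoconazole as full inhibition.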

Molecules are shown by their SMILES. Unmarked numbers belong to inactive results. Inconclusive results are not listed. Active and inactive are the calls of the source. Unless noted, the call rests on the fitted dose curve; in most records, active means well fitted curve in the direction sought with a large enough effect; inconclusive means small, poorly fitted or top-dose-only effect, or another doubt; inactive means no such curve, though single readings can be large; an effect the other way counts as inactive or inconclusive.

Dual specificity protein kinase CLK4 (Homo sapiens), sequence (Q9HAZ1 whole entry, looked up): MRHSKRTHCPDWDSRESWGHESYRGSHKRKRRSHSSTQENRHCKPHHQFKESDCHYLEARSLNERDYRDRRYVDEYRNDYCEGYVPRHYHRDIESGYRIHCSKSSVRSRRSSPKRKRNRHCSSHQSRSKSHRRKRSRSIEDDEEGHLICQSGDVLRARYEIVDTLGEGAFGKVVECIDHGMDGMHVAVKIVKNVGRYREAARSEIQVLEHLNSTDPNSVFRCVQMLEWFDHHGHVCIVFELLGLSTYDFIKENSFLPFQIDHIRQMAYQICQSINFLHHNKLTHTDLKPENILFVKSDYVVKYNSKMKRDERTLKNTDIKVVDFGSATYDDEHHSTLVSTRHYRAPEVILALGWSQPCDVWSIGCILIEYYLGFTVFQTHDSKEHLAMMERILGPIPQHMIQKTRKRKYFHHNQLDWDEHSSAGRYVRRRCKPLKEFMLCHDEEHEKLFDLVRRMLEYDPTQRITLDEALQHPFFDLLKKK
Cytochrome P450 1A2 (Homo sapiens), sequence (P05177 whole entry, looked up): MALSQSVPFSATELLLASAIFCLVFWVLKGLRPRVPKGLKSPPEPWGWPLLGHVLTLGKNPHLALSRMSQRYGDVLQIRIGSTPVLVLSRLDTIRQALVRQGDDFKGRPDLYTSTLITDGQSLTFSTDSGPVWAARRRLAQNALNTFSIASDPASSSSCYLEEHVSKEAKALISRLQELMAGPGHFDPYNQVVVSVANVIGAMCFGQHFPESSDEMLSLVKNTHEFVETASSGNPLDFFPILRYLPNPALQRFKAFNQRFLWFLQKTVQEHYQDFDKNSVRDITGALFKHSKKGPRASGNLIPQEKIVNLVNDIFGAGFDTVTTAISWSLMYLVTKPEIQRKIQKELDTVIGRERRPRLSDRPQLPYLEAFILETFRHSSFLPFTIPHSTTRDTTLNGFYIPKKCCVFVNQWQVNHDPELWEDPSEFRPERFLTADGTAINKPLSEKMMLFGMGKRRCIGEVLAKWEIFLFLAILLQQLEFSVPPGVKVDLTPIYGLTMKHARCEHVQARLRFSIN
Cytochrome P450 3A4 (Homo sapiens), sequence (P08684 whole entry, looked up): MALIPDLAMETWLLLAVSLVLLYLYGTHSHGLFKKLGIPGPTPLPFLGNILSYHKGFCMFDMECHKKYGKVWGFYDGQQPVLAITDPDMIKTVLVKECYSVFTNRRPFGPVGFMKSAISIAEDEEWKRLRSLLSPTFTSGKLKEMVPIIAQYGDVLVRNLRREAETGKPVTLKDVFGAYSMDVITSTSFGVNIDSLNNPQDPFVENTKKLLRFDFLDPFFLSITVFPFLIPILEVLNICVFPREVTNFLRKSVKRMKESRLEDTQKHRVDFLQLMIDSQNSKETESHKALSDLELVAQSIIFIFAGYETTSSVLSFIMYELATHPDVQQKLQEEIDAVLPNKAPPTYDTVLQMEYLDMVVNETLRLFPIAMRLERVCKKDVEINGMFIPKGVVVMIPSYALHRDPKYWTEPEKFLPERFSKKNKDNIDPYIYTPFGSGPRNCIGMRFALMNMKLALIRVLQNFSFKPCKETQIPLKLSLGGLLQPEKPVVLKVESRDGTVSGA
Glucocorticoid receptor (Homo sapiens), sequence (P04150 whole entry, looked up, the tested form may be a part): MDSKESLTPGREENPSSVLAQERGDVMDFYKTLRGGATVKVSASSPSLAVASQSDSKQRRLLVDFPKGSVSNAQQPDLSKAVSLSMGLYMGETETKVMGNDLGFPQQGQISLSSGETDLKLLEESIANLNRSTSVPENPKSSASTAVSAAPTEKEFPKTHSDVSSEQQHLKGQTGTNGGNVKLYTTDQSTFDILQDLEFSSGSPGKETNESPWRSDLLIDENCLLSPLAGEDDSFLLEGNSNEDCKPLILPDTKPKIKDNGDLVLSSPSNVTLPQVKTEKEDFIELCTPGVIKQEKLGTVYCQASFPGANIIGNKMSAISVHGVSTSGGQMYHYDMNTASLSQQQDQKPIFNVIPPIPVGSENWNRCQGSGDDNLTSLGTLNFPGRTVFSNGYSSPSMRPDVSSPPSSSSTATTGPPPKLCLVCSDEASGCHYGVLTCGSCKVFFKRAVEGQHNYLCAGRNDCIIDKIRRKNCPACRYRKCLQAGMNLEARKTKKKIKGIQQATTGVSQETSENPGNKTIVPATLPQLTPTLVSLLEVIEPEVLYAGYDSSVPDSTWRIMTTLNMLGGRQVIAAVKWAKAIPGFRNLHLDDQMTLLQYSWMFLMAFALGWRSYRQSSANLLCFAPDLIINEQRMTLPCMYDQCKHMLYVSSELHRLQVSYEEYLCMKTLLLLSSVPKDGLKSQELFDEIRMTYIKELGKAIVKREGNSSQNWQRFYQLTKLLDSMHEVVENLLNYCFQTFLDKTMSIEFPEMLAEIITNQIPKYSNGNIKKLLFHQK
Ubiquitin carboxyl-terminal hydrolase 1 (Homo sapiens), sequence (O94782 whole entry, looked up): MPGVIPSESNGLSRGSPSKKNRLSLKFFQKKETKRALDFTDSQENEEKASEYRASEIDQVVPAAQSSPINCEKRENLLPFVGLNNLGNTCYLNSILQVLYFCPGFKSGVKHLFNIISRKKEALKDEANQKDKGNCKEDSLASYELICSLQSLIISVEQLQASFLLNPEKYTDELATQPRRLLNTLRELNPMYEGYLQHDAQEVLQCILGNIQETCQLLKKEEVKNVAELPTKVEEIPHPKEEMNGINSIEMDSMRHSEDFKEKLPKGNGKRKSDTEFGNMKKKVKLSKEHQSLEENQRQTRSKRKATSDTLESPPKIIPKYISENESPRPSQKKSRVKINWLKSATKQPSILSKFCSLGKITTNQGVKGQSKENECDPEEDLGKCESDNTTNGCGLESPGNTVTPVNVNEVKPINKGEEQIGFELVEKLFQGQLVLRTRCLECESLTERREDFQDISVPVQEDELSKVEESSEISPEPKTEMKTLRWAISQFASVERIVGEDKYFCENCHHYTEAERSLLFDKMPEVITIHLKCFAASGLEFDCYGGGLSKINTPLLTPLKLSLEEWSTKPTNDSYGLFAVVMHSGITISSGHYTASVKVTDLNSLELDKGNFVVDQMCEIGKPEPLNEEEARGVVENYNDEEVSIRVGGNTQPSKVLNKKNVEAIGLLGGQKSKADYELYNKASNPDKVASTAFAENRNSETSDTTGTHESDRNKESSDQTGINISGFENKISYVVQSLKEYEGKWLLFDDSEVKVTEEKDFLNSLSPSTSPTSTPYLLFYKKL
3',5'-cyclic-AMP phosphodiesterase 4B (Homo sapiens), sequence (Q07343 whole entry, looked up): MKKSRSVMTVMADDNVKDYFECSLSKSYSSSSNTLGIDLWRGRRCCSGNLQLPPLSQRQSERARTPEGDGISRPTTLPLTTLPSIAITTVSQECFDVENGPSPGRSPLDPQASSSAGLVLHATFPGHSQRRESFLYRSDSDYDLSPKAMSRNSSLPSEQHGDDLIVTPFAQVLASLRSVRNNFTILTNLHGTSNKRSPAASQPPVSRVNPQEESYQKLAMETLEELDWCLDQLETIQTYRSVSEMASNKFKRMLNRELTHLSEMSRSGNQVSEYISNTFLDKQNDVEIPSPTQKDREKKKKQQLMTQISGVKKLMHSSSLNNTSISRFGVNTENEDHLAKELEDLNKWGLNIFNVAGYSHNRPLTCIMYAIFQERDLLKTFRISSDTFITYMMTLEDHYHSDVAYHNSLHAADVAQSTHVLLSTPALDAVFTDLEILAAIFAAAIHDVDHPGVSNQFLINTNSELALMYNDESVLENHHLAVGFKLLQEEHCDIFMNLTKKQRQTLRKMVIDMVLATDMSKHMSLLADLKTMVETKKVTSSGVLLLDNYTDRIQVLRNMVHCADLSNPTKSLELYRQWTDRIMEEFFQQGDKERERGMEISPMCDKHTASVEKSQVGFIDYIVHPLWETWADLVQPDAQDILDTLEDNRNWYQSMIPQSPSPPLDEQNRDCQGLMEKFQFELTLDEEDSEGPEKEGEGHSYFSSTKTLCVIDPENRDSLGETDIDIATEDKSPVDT
Lysosomal acid glucosylceramidase (Homo sapiens), sequence (P04062 whole entry, looked up): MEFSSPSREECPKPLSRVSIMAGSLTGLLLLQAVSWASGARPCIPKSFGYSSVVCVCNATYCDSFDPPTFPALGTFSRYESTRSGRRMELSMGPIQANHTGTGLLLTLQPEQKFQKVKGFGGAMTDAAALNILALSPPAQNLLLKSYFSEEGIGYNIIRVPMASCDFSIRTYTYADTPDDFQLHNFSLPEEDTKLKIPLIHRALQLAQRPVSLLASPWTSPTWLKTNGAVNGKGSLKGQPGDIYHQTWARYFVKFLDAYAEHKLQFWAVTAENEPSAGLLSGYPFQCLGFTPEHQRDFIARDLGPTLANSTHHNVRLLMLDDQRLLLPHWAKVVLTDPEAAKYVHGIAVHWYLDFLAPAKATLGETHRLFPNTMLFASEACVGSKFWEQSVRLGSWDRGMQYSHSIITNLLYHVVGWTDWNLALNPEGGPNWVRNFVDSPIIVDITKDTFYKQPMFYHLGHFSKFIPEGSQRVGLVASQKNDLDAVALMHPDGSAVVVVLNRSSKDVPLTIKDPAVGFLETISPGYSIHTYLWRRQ
Cytochrome P450 2C9 (Homo sapiens), sequence (P11712 whole entry, looked up): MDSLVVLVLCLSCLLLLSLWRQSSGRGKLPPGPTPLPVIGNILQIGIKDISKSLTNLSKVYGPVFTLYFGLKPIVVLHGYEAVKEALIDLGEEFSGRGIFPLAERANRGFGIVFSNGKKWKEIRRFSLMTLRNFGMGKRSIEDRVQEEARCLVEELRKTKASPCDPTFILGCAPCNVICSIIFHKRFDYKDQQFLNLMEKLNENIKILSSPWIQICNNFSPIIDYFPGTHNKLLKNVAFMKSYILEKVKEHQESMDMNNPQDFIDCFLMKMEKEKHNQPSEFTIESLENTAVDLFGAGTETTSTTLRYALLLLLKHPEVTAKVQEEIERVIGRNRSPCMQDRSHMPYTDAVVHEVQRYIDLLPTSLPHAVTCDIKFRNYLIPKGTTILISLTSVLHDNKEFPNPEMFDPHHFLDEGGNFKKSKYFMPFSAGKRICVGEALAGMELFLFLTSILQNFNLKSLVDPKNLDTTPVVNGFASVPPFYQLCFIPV

Consider `Cc1cnc(CNc2ncncc2-c2ccccc2Cl)cn1`, for which the Potency in assay [1] is more than 11.4 µM; in assay [3], 15.8 µM (active); in assay [6], more than 46 µM; in assay [7], more than 46 µM. Besides, the values for the activity change, negative = inhibition in assay [2] and in assay [4] were -2.38% and 13.7%, respectively. The activity, negative = inhibition in assay [5] was -0.675%. Further, the Potency result in assay [8], in assay [9], in assay [10], in assay [11], in [12] and in [13] was “inactive” in each case. In addition, in assay [14], the Potency entry is “inactive”. Further, the result in [15] was inactive.

Regarding `CN(C)C(=O)c1ccc(-c2nccc(Nc3ccc(F)cc3)n2)cc1`, the Potency in assay [1] was more than 11.4 µM; in [3], 6.31 µM (active); in [6] it was more than 46 µM; in [7] it was more than 46 µM. Moreover, the activity change, negative = inhibition is -14.3% in assay [2] and -12.1% in assay [4]. Also, the activity, negative = inhibition in assay [5] was -4.15%. Further, the Potency entry in [8], in assay [9], in assay [10], in assay [11], in [12] and in assay [13] was “inactive” each time. Further, in assay [14], the Potency entry is “inactive”. Also, in assay [15], the outcome was inactive.

Regarding `Cc1nc2cncnc2n(Cc2ccc(F)cc2)c1=O`, the Potency in assay [1] is more than 11.4 µM; in assay [3], 10 µM (active); in [6], more than 9.22 µM; in assay [7] it was more than 46 µM. The activity change, negative = inhibition in [2] was -6.19%; in assay [4], 9.35%. The activity, negative = inhibition in assay [5] is -9.93%. The Potency result in assay [8], in assay [9], in assay [10], in assay [11], in assay [12] and in [13] was “inactive” throughout. In addition, the Potency result in assay [14] was “inactive”. The outcome in [15] was inactive.

Regarding `COc1ccc(Oc2ncc3nc(-c4cn(C)c5ccccc45)c(=O)n(C)c3n2)cc1`, the Potency in [1] is more than 11.4 µM; in assay [6], more than 9.22 µM; in [7], more than 46 µM. The activity change, negative = inhibition is -24.2% in assay [2] and -8.09% in [4]. In addition, the Potency result in assay [3], in assay [8], in assay [9], in assay [16], in [10] and in assay [11] was “inactive” throughout. For the same compound, the Potency entry in assay [12], in assay [13] and in assay [14] was “inactive” in each case. Also, the activity, negative = inhibition in assay [5] is 1.51%. The outcome in assay [15] was inactive.

For `COc1ccccc1-c1cc(-n2ccnc2)ncn1`, the Potency in assay [1] was more than 11.4 µM; in assay [3], 0.316 µM (active); in [6], more than 46 µM; in assay [7], more than 46 µM; in assay [17] it was 0.316 µM (active); in assay [11], 6.31 µM (active). The Potency in assay [12] is 6.31 µM (active); in assay [13], 8.91 µM (active). The activity change, negative = inhibition in assay [2] is 8.26%; in assay [4] it was 7.77%. Further, the activity, negative = inhibition in assay [5] was 10.2%. Further, the Potency entry in assay [8], in assay [9], in [10] and in assay [14] was “inactive” each time. Moreover, in assay [15], the outcome was inactive.

For the compound `COCCn1c(=O)c(C)nc2cncnc21`, the Potency in [1] is more than 11.4 µM; in [3] it was 15.8 µM (active); in assay [6], more than 9.22 µM; in [7] it was more than 46 µM. Further, the activity change, negative = inhibition was -8.48% in assay [2] and 3.43% in [4]. Moreover, the activity, negative = inhibition in assay [5] is -7.75%. Moreover, the Potency result in assay [8], in assay [9], in [10], in assay [11], in assay [12] and in assay [13] was “inactive” throughout. In assay [14], the Potency result was “inactive”. Besides, the outcome in [15] was inactive.
